Laboratory results taken from PubChem BioAssay (NCI).
This is part of a sample that, as a whole, favours compounds with a hit. Of some 79,000 tested, about 15% had one in any assay. Unmarked numbers belong to inactive results. No stated cut-off is given here; in the data, active means growth inhibition above about 70%; inactive means the rest.

Test: NCI Yeast Anticancer Drug Screen. Data for the cln2 rad14 strain (AID 165);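 further: 0% = growth equal to vehicle treated cultures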
Conditions: S. cerevisiae cln2 rad14 strain, at 50.0 µM, active compounds read high
Description: Growth inhibition of yeast strains with defined genetic alterations is measured as a screen for potential anti-cancer activity. Selected strains with alterations in DNA damage repair or cell cycle control were exposed to compounds and growth inhibition was measured relative to vehicle treated controls. The strain used in this assay is cln2 rad14

Row | SMILES | growth inhibition [%]
1 | N#CC(C(=O)O)C(c1cccc2ccccc12)c1cccc2ccc3ccccc3c12 (stereo not given) | -4.35
2 | CC1(O)CC2C(CC1SCCO)C2(C)C (stereo not given) | -11.1
3 | CC(=O)OC1CC2(c3ccccc3)C(=O)c3ccccc3N2O1 (stereo not given) | -12.7
4 | CSc1nc(=O)n(CCC#N)nc1SC | -7.65
5 | CN1C(=O)C(Cc2cnc[nH]2)NC1=S (stereo not given) | -7.5
6 | NNc1nnnc2ccccc12 | -38.2
7 | O=C1CCSC(=S)N1c1ccc(F)cc1 | -32.5
8 | N[N+]1(CCS(N)(=O)=O)CCOCC1 | -31.2
9 | Cn1c(=O)c2c(nc(CCC(N)=O)n2C)n(C)c1=O | -14.8
10 | CN(C)CCCNc1nnc(NCCCN(C)C)c2[nH]cnc12 | -24.9
11 | O=C(NO)c1ccccc1O | 4.2
12 | C1=C(c2ccccc2)CC(c2ccc(-c3ccccc3)cc2)=C1 | -27.6
13 | CCOC(=O)C(=CNC(=S)Nc1ccc(Cl)c(Cl)c1)C(=O)OCC | 45.6
14 | c1ccc(C2SCSCS2)cc1 | -8.4
15 | COc1ccc(-c2c3ccccc3c(-c3ccc(OCCCCCBr)cc3)c3ccccc23)cc1 | -30.1
16 | COc1ccc2c(c1)CCN1CCCc3ccc(OC)cc3C21 (stereo not given) | 55.1
17 | C=CCNC(=S)NCc1cccc2ccccc12 | -28.1
18 | COc1ccc(OC)c(N=Nc2cc(OC)ccc2OC)c1 | -13.8
19 | CN1CCN(CC2C3CCC(C3)C2O)CC1 (stereo not given) | 4.4
20 | O=C1c2ccccc2C(=O)N1NC1=NCCN1 | 11.8

Row | SMILES | growth inhibition [%]
21 | COC(=O)C1(CC(=O)c2cccc3ccccc23)NC(=S)NC(=O)C1C#N (stereo not given) | -13.3
22 | CCOC(=O)Nc1ccc(F)cc1F | -10.5
23 | NNC(=O)CCSCCC(=O)NN | -28.9
24 | CN1C(=O)C(=O)OC1=C(c1ccccc1)c1ccccc1 | -30.9
25 | O=C1OC(/C=C/c2ccccc2)=NC/1=C\c1ccc(Cl)cc1 | 13.7
26 | CN(C)c1ccc(/C=C(\C#N)C(=O)c2ccccc2)cc1Br | 22.7
27 | Cc1ccc(C(=O)c2ccccc2C(=O)O)cc1C(=O)O | 2.7
28 | CCn1c(=O)ccc2ccc(N(CCO)CCO)nc21 | -3.6
29 | COc1ccc(C2=CC(=O)C(C)(C#N)CC2)cc1 (stereo not given) | 25.1
30 | O=C(O)C1CCN(Cc2oc(CO)cc(=O)c2O)C1 (stereo not given) | -1.4
31 | O=c1[nH]c2ccccc2c(N=Cc2ccccc2)c1-c1ccccc1 | -26.8
32 | CCCCCCCCCC(=O)OCC1OC(n2cc(F)c(=O)[nH]c2=O)C(NC(=O)OCc2ccccc2)C(OC(=O)CCCCCCCCC)C1O (stereo not given) | 6.9
33 | O=c1c2cc3c(cc2[nH]c2ncccc12)OCO3 | 13.8
34 | C#CCCC#C | 6
35 | CN(C)Cc1cc(N=Nc2ccccc2Cl)cc(CN(C)C)c1O | -14.3
36 | COc1ccc(CCNC(=O)C(Sc2ccccn2)c2ccccc2)cc1OC (stereo not given) | 23.1
37 | O=C1c2cc3c(cc2C(=O)c2ncccc21)CCCC3 | 10.3
38 | OC1CCCCC1C1CCCCC1 (stereo not given) | 22.3
39 | CC(=O)CCc1ccc2c(c1)OCCO2 | -83.2
40 | CCN(CC)C(=O)C(C)n1cc(C)c(=O)[nH]c1=O (stereo not given) | 5.35
